Experimental data as given in PubChem BioAssay (NCI).
This is part of a sample that, as a whole, favours compounds with a hit. Of some 79,000 tested, about 15% had one in any assay. Rule as the data show it: active = growth inhibition above about 70%; inactive = the rest.

Experiments:
[1] = NCI Yeast Anticancer Drug Screen. Data for the rad50 strain (AID 155);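 also: 0% = growth of vehicle-only cultures of the same strain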; settings: S. cerevisiae rad50 strain growth inhibition, hits give high values; at 50.0 µM unless noted
Procedure, shortened: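 Cells are treated with compound, grown, and their growth is then scored against vehicle-only cultures of the same repair-deficient yeast strain.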

[2] = NCI Yeast Anticancer Drug Screen. Data for the mec2-1 strain (AID 157); settings: S. cerevisiae mec2-1 strain, hits give high values; at 50.0 µM unless noted
Procedure, shortened: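 Test agents were screened against the mec2-1 yeast strain, with defined DNA repair or cell cycle alteration. Growth was scored as inhibition against vehicle-only controls.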

[3] = NCI Yeast Anticancer Drug Screen. Data for the sgs1 mgt1 strain (AID 161);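 also: 0% = growth of cultures given vehicle only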; settings: S. cerevisiae sgs1 mgt1 strain, hits give high values; at 50.0 µM unless noted
Procedure, shortened: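 Genetically altered yeast, compound exposure, growth inhibition relative to vehicle.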

[4] = NCI Yeast Anticancer Drug Screen. Data for the cln2 rad14 strain (AID 165);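 also: 0% = growth equal to vehicle treated cultures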; settings: S. cerevisiae cln2 rad14 strain, hits give high values; at 50.0 µM unless noted
Procedure, shortened: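 Growth of compound-exposed yeast (cln2 rad14 genotype) measured and expressed as inhibition relative to vehicle.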

[5] = NCI Yeast Anticancer Drug Screen. Data for the bub3 strain (AID 167); settings: S. cerevisiae bub3 mutant strain, hits give high values; at 50.0 µM unless noted
Procedure, shortened: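 Part of a panel of yeast mutants defective in DNA damage repair or cell cycle regulation. Each strain is grown with compound, and inhibition is calculated relative to solvent-treated cultures.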

[6] = NCI Yeast Anticancer Drug Screen. Data for the mlh1 rad18 strain (AID 175); settings: S. cerevisiae mlh1 rad18 strain growth inhibition, hits give high values; at 50.0 µM unless noted
Procedure, shortened: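 In this whole-cell yeast screen, a strain with altered DNA damage repair is challenged with compound, and its growth is measured against matched vehicle-treated controls.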

Measured: growth inhibition

O=C(CCCN1CCC2(CC1)C(=NC1CCCCC1)NC(=O)N2c1ccccc1)c1ccc(F)cc1
inactive: [1] -10.8% | [2] -3.6% | [3] -3% | [4] 3.45% | [5] 13.7% | [6] -6.85%

c1ccc2cnncc2c1
inactive: [1] 0.35% | [2] -0.55% | [3] -11.8% | [4] 4.35% | [5] 11.7% | [6] 0.25%

CCCC(=O)NC1CCc2cc(OC)c(OC)c(OC)c2-c2ccc(OC)c(=O)cc21 (stereo not given)
inactive: [1] 27.4% | [2] -40.5% | [3] 23.1% | [4] -0.9% | [5] 3.45% | [6] 3.2%

O=C1c2ccccc2C(=O)N1/N=[N+](\[O-])c1ccccc1
inactive: [1] 3.55% | [2] 0.3% | [3] 17.2% | [4] 7.3% | [5] 25.3% | [6] 40.8%

N#C/C(=C\C1CCCCC1Cl)C1CCC([N+](=O)[O-])CC1 (stereo not given)
inactive: [1] 12.6% | [2] 5.15% | [3] 17.2% | [4] -8.35% | [5] 32.8% | [6] 18.1%
